Measurements published in PubChem BioAssay (NCATS).
Inconclusive results are not listed. The source made the active and inactive calls. The call rests on the fitted dose curve; in most records, active means well fitted inhibition curve with a large enough effect; inconclusive means small, poorly fitted or top-dose-only effect; inactive means flat fitted curve, though single readings scatter.

What was measured:
CRL-7250 = normal cell line; test: Cytotoxic Profiling of Annotated Libraries Using Quantitative High-Throughput Screening (AID 1296008); settings: Five cell lines viability, CellTiter-Glo ATP luminescence, 48-72 h; max response: stronger effect = lower value; on max response: on the % scale 0 is the no-effect control and ±100 the full control effect
Outline: (§1)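 Cells exposed to compounds for 48 or 72 hr at 37 degrees Celsius. Viability read as ATP-coupled luminescence with CellTiter-Glo after 10 min at room temperature.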

HaCat [1] = test: as above; settings: Five cell lines viability, CellTiter-Glo ATP luminescence, 48-72 h; max response: stronger effect = lower value
Outline: as §1

KB-3-1 = test: as above; settings: Five cell lines viability, CellTiter-Glo ATP luminescence, 48-72 h; max response: stronger effect = lower value
Outline: as §1

NIH3T3 = test: as above; settings: Five cell lines viability, CellTiter-Glo ATP luminescence, 48-72 h; max response: stronger effect = lower value
Outline: as §1

HACAT [2] = test: qHTS assay to identify novel small-molecules to repurpose for Merkel cell carcinoma treatment (AID 1296009); settings: MCC and control cell lines, CellTiter-Glo viability, 72 h; at 44.8 µM (top of the series) unless noted
Outline: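 CellTiter-Glo luminescence after 72 hr compound exposure at 37 degree celsius gave cell viability. Libraries NPC and MIPE were run as 8- and 11-point dose responses; RLUs normalized to DMSO (negative) and no-cell (cytotoxicity) controls.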

Measured: max response
Further: nearly all actives have a fitted effect of over 60% in size.

CC(=O)O[C@]1(C(C)=O)CC[C@H]2[C@@H]3CCC4=CC(=O)CCC4=C3[C@@H](c3ccc(N(C)C)cc3)C[C@@]21C
inactive: CRL-7250 | HaCat [1] | KB-3-1 -14.7% | NIH3T3 -1.52% | HACAT [2]

O=C(O)C1=CO[C@@H](O[C@@H]2O[C@H](CO)[C@@H](O)[C@H](O)[C@H]2O)[C@@H]2C(CO)=CC[C@H]12
inactive: CRL-7250 -1.39% | HaCat [1] | KB-3-1 6.01% | NIH3T3 -3.54% | HACAT [2]

CC(=O)OCC(=O)[C@@]12O[C@@H]1C[C@H]1[C@@H]3CC=C4C[C@@H](O)CC[C@]4(C)[C@H]3CC[C@@]12C
inactive: CRL-7250 1.57% | HaCat [1] | KB-3-1 | NIH3T3 | HACAT [2]

NS(=O)(=O)c1ccc(NC(=O)Nc2ccc(F)cc2)cc1
inactive: CRL-7250 | HaCat [1] | KB-3-1 -12% | NIH3T3 2.88% | HACAT [2]

CCCOc1ccc(S(=O)(=O)N2CCN(CCO)CC2)cc1-c1nc2c(CCC)cn(CC)c2c(=O)[nH]1
inactive: CRL-7250 -15% | HaCat [1] | KB-3-1 7.41% | NIH3T3 4.33% | HACAT [2]

CNCCCC1(c2ccccc2)OC(C)(C)c2ccccc21 (stereo not given)
inactive: CRL-7250 3.46% | HaCat [1] | KB-3-1 -1.28% | NIH3T3 | HACAT [2]

C=CC(=O)N1CC(N2CCN(C(=O)CNc3cc(C4CC4)c(Cl)cc3O)CC2)C1
inactive: all assays above

CN1CCN(C2=Nc3ccccc3Nc3ccc(OS(=O)(=O)C(F)(F)F)cc32)CC1
inactive: CRL-7250 | HaCat [1] | KB-3-1 -4.68% | NIH3T3 | HACAT [2]
